Assay results published in PubChem BioAssay AID1159580 (chemical genetic matrix, 2015).
Out of some 5,500 compounds screened, about 2,000 (36%) were called active. Inconclusive results (about 18%) are left out. No stated cut-off is given here; in the data, active means normalized growth mostly below about 0.91 (no sharp cut-off); inconclusive means no clear call, values can overlap the other calls; inactive means mostly above about 0.92. The list shows a part of the results.

Assay: chemical genetic growth profiling, strain panel (AID 1159580);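 further: tested at 20 µM; growth read once vehicle control cultures reached saturation at 30 °C; 1 = growth at the plate median or of vehicle wells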
Conditions: S. cerevisiae deletion strains, growth OD

Measured: normalized growth

CN1CC(=O)N2[C@H](c3ccc4c(c3)OCO4)c3[nH]c4ccccc4c3C[C@@H]2C1=O
inactive: locus YHR030C, strain SLT2, stronger effect = lower value 0.966 | locus YHR079C, strain IRE1, stronger effect = lower value 0.947 | locus YJL095W, strain BCK1, stronger effect = lower value 0.964 | locus YJR066W, strain TOR1, stronger effect = lower value 0.913 | locus YLR113W, strain HOG1, stronger effect = lower value 0.968 | locus YNL183C, strain NPR1, stronger effect = lower value 0.918 | locus YOR231W, strain MKK1, stronger effect = lower value 0.975 | locus YPL256C, strain CLN2, stronger effect = lower value 0.946

O=C(O)c1ccc2c(c1)OCO2
inactive: locus YAL021C, strain ccr4, stronger effect = lower value 1.01 | locus YAL026C, strain drs2, stronger effect = lower value 0.983 | locus YAL030W, strain snc1, stronger effect = lower value 1.01 | locus YBL061C, strain skt5, stronger effect = lower value 1 | locus YBR009C, strain hhf1, stronger effect = lower value 0.997 | locus YBR023C, strain chs3, stronger effect = lower value 1.01 | locus YBR171W, strain sec66, stronger effect = lower value 0.992 | locus YBR231C, strain swc5, stronger effect = lower value 1.01 | locus YBR279W, strain paf1, stronger effect = lower value 1.01 | locus YCL011C, strain gbp2, stronger effect = lower value 0.979 | locus YCL016C, strain dcc1, stronger effect = lower value 1.01 | locus YCL061C, strain MRC1, stronger effect = lower value 0.984 | locus YCL069W, strain vba3, stronger effect = lower value 0.984 | locus YCR088W, strain abp1, stronger effect = lower value 0.984 | locus YDL005C, strain med2, stronger effect = lower value 1.01 | locus YDL040C, strain nat1, stronger effect = lower value 1.01 | locus YDR001C, strain nth1, stronger effect = lower value 0.982 | locus YDR069C, strain doa4, stronger effect = lower value 1.02 | locus YDR137W, strain rgp1, stronger effect = lower value 1.01 | locus YDR159W, strain sac3, stronger effect = lower value 0.98 | locus YDR195W, strain ref2 1.02 | locus YDR297W, strain sur2, stronger effect = lower value 1.01 | locus YDR334W, strain swr1, stronger effect = lower value 0.994 | locus YDR335W, strain msn5, stronger effect = lower value 1.01 | locus YDR392W, strain spt3, stronger effect = lower value 0.979 | locus YEL003W, strain gim4, stronger effect = lower value 0.98 | locus YEL037C, strain rad23, stronger effect = lower value 0.987 | locus YEL061C, strain CIN8 (second series), stronger effect = lower value 0.988 | locus YER015W, strain faa2, stronger effect = lower value 0.997 | locus YER016W, strain bim1, stronger effect = lower value 1.01 | locus YER111C, strain swi4, stronger effect = lower value 0.978 | locus YER155C, strain BEM2 (second series), stronger effect = lower value 0.992 | locus YFR010W, strain ubp6, stronger effect = lower value 0.994 | locus YGL167C, strain pmr1, stronger effect = lower value 1.02 | locus YGL173C, strain kem1, stronger effect = lower value 1.01 | locus YGL227W, strain vid30, stronger effect = lower value 0.973 | locus YGL240W, strain doc1, stronger effect = lower value 0.998 | locus YGL253W, strain hxk2, stronger effect = lower value 1.01 | locus YHR013C, strain ard1, stronger effect = lower value 1.05 | locus YHR027C, strain rpn1, stronger effect = lower value 1.03 | locus YHR142W, strain chs7, stronger effect = lower value 1 | locus YJL092W, strain hpr5, stronger effect = lower value 0.985 | locus YJL095W, strain BCK1 (second series), stronger effect = lower value 1.02 | locus YJL115W, strain asf1, stronger effect = lower value 0.994 | locus YJL129C, strain trk1, stronger effect = lower value 0.998 | locus YJL154C, strain vps35, stronger effect = lower value 0.989 | locus YJL164C, strain tpk1, stronger effect = lower value 1 | locus YJL166W, strain qcr8, stronger effect = lower value 1.02 | locus YJL187C, strain SWE1, stronger effect = lower value 1.02 | locus YKL160W, strain elf1, stronger effect = lower value 1 | locus YKR026C, strain gcn3, stronger effect = lower value 0.983 | locus YKR091W, strain srl3, stronger effect = lower value 1.01 | locus YLL001W, strain dnm1, stronger effect = lower value 1.01 | locus YLL026W, stronger effect = lower value 1.01 | locus YLL041C, strain sdh2, stronger effect = lower value 1 | locus YLR027C, strain aat2, stronger effect = lower value 1 | locus YLR221C, strain rsa3, stronger effect = lower value 0.999 | locus YLR258W, strain gsy2, stronger effect = lower value 1 | locus YLR262C, strain YPT6 (second series), stronger effect = lower value 1.01 | locus YLR320W, strain mms22, stronger effect = lower value 1.03 | locus YLR342W, strain FKS1, stronger effect = lower value 1.05 | locus YLR357W, strain rsc2, stronger effect = lower value 1.09 | locus YLR370C, strain arc18, stronger effect = lower value 1.01 | locus YLR384C, strain iki3, stronger effect = lower value 1.01 | locus YML120C, strain ndi1, stronger effect = lower value 1.01 | locus YMR058W, strain fet3, stronger effect = lower value 0.997 | locus YMR125W, strain sto1, stronger effect = lower value 1.07 | locus YMR129W, stronger effect = lower value 1 | locus YMR205C, strain PFK2, stronger effect = lower value 1.01 | locus YMR231W, strain pep5, stronger effect = lower value 1.01 | locus YNL071W, strain lat1, stronger effect = lower value 1.01 | locus YNL209W, strain ssb2, stronger effect = lower value 1.01 | locus YNL248C, strain rpa49, stronger effect = lower value 1.02 | locus YNL322C, strain KRE1 (second series), stronger effect = lower value 0.991 | locus YNR049C, strain mso1, stronger effect = lower value 1.01 | locus YOR001W, strain rrp6, stronger effect = lower value 0.994 | locus YOR070C, strain gyp1, stronger effect = lower value 0.999 | locus YOR080W, strain dia2, stronger effect = lower value 1.01 | locus YOR083W, strain WHI5, stronger effect = lower value 1 | locus YOR106W, strain vam3, stronger effect = lower value 1 | locus YOR265W, strain rbl2, stronger effect = lower value 1 | locus YOR270C, strain vph1, stronger effect = lower value 1.05 | locus YOR290C, strain snf2, stronger effect = lower value 0.967 | locus YPL051W, strain arl3, stronger effect = lower value 1.01 | locus YPL078C, strain atp4, stronger effect = lower value 0.995 | locus YPL106C, strain sse1, stronger effect = lower value 1 | locus YPL240C, strain hsp82, stronger effect = lower value 1.01
